Shiga toxin inh – Shiga toxin inhibition; 290,000 tested, 9.2% active; inhibition, % at 38.7 µM; Vero cells, Shiga toxin protein synthesis inhibition reporter; in the data active = inhibition mostly above about 28%, no sharp cut-off; inactive = mostly below about 43%; also: 0% is about no effect
Sm TGR inh – blocks Schistosoma mansoni thioredoxin glutathione reductase | Potency, µM (doses to about 114 µM), for the others: at the top dose activity change, negative = inhibition, usual class: inhibitors | AID 485364 | Q962Y6 | purified TGR, DTNB reduction, TNB absorbance 405 nm | 360,000 tested, 3% active; also: potency is read from the fitted curve at half-maximal effect; % is scaled to controls: 0 for no effect and ±100 for the full control effect; nearly all actives have a fitted effect of over 60% in size
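TGR 20 nM + NADPH 100 uM (dispensed conc.), cpd preinc 15 min RT; start with NADPH (500 uM addition) then DTNB (15 mM addition). Kinetic TNB absorbance, 405 nm filter. Four-parameter Hill fit across titration.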
Giardia FBPA inh – inhibitors of Giardia lamblia fructose-1,6-bisphosphate aldolase. A8B2U2. purified Giardia FBPA. Potency, µM (doses to about 59.6 µM), inactives show top-dose activity, negative = inhibition, usual class: inhibitors. 290,000 tested, 0.71% active; also: potency is read from the fitted curve at half-maximal effect; % is scaled to controls: 0 for no effect and ±100 for the full control effect; nearly all actives have a fitted effect of over 55% in size
Target sequence (A8B2U2 whole entry, looked up): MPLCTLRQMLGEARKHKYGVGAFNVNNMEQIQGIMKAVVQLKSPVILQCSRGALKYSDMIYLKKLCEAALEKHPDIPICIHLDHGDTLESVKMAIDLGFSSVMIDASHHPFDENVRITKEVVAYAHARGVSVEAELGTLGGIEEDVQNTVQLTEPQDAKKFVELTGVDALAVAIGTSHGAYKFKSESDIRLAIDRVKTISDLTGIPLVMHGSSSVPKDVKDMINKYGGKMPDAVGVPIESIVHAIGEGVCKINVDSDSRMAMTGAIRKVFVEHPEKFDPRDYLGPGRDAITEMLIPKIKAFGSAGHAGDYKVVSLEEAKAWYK
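40 nM FBPA preincubated 10 min at RT with compound (up to 57.5 uM final), then substrate plus GAPDH/TPI/NAD/arsenate coupling and diaphorase/resazurin added. Fluorescence read after 20 min at RT, 525/598 nm.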
Cycloheximide cs – affects cycloheximide protein synthesis inhibition readout, counter-screen. cell reporter, cycloheximide protein synthesis inhibition counterscreen. max response, %. 300,000 tested, 12% active. AID 2314; in the data active = max response mostly above about 13%, no sharp cut-off; inactive = mostly below about 14%; also: read at 38.3 µM for the half of the compounds with a filed dose; 0% is about no effect
LmPK inh – LmPK (Leishmania mexicana) enzyme inhibition. purified LmPK, Kinase-Glo ATP luminescence, 1 h. Potency, µM (highest dose often 57.5 µM), without a hit: at the top dose activity change, negative = inhibition, usual class: inhibitors. 290,000 tested, 0.37% active; also: potency is read from the fitted curve at half-maximal effect; % is scaled to controls: 0 for no effect and ±100 for the full control effect
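Purified LmPK (0.1 nM) converted ADP (0.1 mM) to ATP with PEP (0.5 mM) in imidazole buffer pH 7.2 with KCl and MgCl2, 1 h at room temperature. ATP was read by Kinase-Glo luminescence; data normalized to uninhibited and no-enzyme controls.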
Tb PYK inh – inhibitors of Trypanosoma brucei pyruvate kinase; Q57TT1; Potency, µM (series often up to 76.8 µM), without a hit: at the highest dose activity, negative = inhibition, usual class: inhibitors; 410,000 tested, 0.12% active; AID 624173; TbPYK enzyme, Kinase-Glo Plus ATP luminescence, 45 min; also: potency is read from the fitted curve at half-maximal effect; % is scaled to controls: 0 for no effect and ±100 for the full control effect; nearly all actives have a fitted effect of over 50% in size
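Luminescence from Kinase-Glo Plus, added after a 45-minute room-temperature reaction, served as the end-point read-out. The enzyme and substrate were preincubated with compound before ADP (130 uM final) initiated turnover. Concentration-effect curves came from normalized qHTS data.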
An asterisk follows results filed as active; ? = inconclusive; . = no result shown; + = active, no number; ! = not active in a repeat; [ ] = another dose, or the depositor's remark. Only a selection was taken, and hits are over-represented in it overall. Unless noted, calls follow the shape of the dose curve; as a rule, active = well fitted curve in the direction sought with a large enough effect; inconclusive = small, poorly fitted or top-dose-only effect, or another doubt; inactive = no such curve, though single readings can be large; an effect the other way counts as inactive or inconclusive.

SMILES	Shiga toxin inh	Sm TGR inh	Giardia FBPA inh	Cycloheximide cs	LmPK inh	Tb PYK inh
Cc1ccc(C)c(Cn2c(-c3cccs3)nc3ccccc32)c1	.	0%	.	.	.	1%
CC(=O)NCCNc1nc2cc(-c3cccc(C(F)(F)F)c3)sc2c(=O)n1C	.	.	.	.	.	4%
Cc1ccc(NC(=O)CSc2ncn[nH]2)cc1	36	-11%	-4%	14*	9%	0%
CC(C)(C)c1ccc(/C=N/Nc2ccc(C(=O)O)cc2)cc1	24	-1%	11%	9	-3%	-2%
C/C(=N\O)c1noc(C)c1C(=O)Nc1nccs1	7	-1%	.	-2	-4%	0%
COc1ccc(CN2C(=O)C(CC(=O)NC(c3ccccc3)c3ccccc3)CC(C(=O)N(C(C)C)C(C)C)=C2C)cc1 (stereo not drawn)	.	.	.	.	.	-11%
CC(=O)NCCc1csc(-c2ccccc2)n1	39	1%	0%	16*	-1%	0%
Cn1c(=O)[nH]c(=O)c2c1nc(Br)n2Cc1ccccc1Cl	-19	8%	-7%	2	2%	-1%
CC1(C)CSC(C)(C)C(=O)N1	.	.	.	.	.	-4%
Cc1ccnc(N/C=C/C(=O)c2ccc(Br)cc2)c1	110*	-23%	1%	49*	-3%	-16%
CC(=O)Nc1ccc(NC(=O)CCN2C(=O)c3ccccc3C2=O)cc1	.	5%	6%	2	2%	0%
O=C(Nc1cccnc1Cl)c1cc(-c2ccc(Br)cc2)on1	16	3%	3%	-4	-7%	-7%
CC(=O)OC[C@@H]1O[C@@H](O/N=C2/C[C@@H](O)[C@@H](O)[C@@H]3[C@@H]4C(=O)N([C@@H](C)c5ccccc5)C(=O)[C@H]4CC[C@@H]23)[C@H](OC(C)=O)[C@H](OC(C)=O)[C@@H]1OC(C)=O	.	.	3%[12.9 µM]	.	.	.
O=C(Oc1ccc(NC2=C(Cl)C(=O)c3ccccc3C2=O)cc1)c1ccc([N+](=O)[O-])cc1	-3	-16%	-27%	18*	-5%	-8%
COc1ccc(-c2nc(N=Nc3ccc(O)cc3)n[nH]2)cc1	-8	-2%	?	35*	2%	3%
O=C(CCN1C(=O)/C(=C/C=C/c2ccccc2)SC1=S)Nc1cccnc1	86*	-2%	1%	47*	0%	10%
COc1ccc(/C=N/NC(=O)CCn2nnc3ccccc32)cc1	53*	33%	8%	20*	1%	4%
CC(NC(=O)COc1ccc(S(=O)(=O)N2CCOCC2)cc1)c1ccccc1 (stereo not drawn)	.	-16%	.	.	.	4%
COc1cccc(NCc2cc(=O)oc3cc(C)c(O)cc23)c1	8	-13%	-12%	16	0%	-4%
NN/C(=C\[N+](=O)[O-])Nc1ccc(Cl)cc1	40	2.8µM*	-8%	13	-3%	-6%
CC(C)(C)C#CC(CCc1ccccc1)OS(N)(=O)=O (stereo not drawn)	21	28µM*	-17%	12*	10%	.
Cc1nc2cnc(N3CCOCC3)nc2n(Cc2cccs2)c1=O	.	.	4%	.	.	4%
COc1cccc(/C=N/n2c(C)nc3ccccc32)c1OC	38*	?	0%	21	5%	5%
C[C@H](CO)N1C[C@H](C)[C@H](CN(C)C(=O)c2ccc3ccn(C)c3c2)OCc2cnnn2CCCC1=O	.	.	.	.	.	6%
COC(=O)c1csc(C(=O)c2c[nH]c3ccccc23)n1	42*!	.	-3%	23*!	.	-1%
SMILES	Shiga toxin inh	Sm TGR inh	Giardia FBPA inh	Cycloheximide cs	LmPK inh	Tb PYK inh
Cc1cc(C)n(-c2nc3sc4c(c3c3nnc(SC(C)C)n23)CC(C)(C)OC4)n1	.	.	.	.	.	-8%
CC(C)Nc1ncnc2c1ncn2[C@H]1CN(Cc2ccccc2)C[C@@H](CO)O1	.	.	.	.	.	0%
CCc1ccc(/C=C2\SC(=S)N(CCC(=O)NCCCN3CCOCC3)C2=O)cc1	46*	-11%	.	45*	-1%	0%
N#C/C(=C/c1ccco1)c1nc2ccccc2s1	119*	-3%	-3%	94*	-24%	6%
Cc1cnc(CNc2ccnc(-c3ccoc3)n2)cn1	.	.	-13%	.	.	.
CN(CC(=O)N1CCCCCC1)S(=O)(=O)c1ccccc1	69*	3%	0%	34*	-7%	-3%
NC(=O)c1sc2nccc(Nc3ccccc3)c2c1N	49	-7%	-16%	15*	-28%	?
C#CCOCCOCCOCCNc1nc(N2CCOCC2)nc(N2CCN(C(=O)[C@H](C)n3cc(CCC(=O)O)nn3)CC2)n1	.	.	.	.	.	1%
Nc1cc(C(=O)c2cccs2)ccc1Cl	34	3%	2%	17*	0%	-22%
C/C=C\C=C/C(=O)Nc1cccc(C2=NOC3(C2)C[C@H](C(N)=O)N(C(=O)c2ccc(OC)cc2)C3)c1 (stereo partly drawn)	-2	1.8µM*	-3%	-4	0%	-29%
O=C(Nc1ccc(NC(=O)C2CC2)nc1)c1ccccc1F	79*	-10%	0%	24*	-8%	-6%
CCCN(CC1CC1)C(=O)CSc1nnc(-c2ccco2)n1N	-1	50µM*	2%	1	16%	.
CN(CC(=O)Nc1ccc(F)cc1)CC(=O)N1CCCCCC1	.	-2%	.	.	.	0%
Cc1ccsc1C(=O)NN=C1CCCCCC1	96*	0%	-7%	51*	2%	2%
CC1(C)CC(=O)C=C(C#CC2(O)CCCCC2)C1	.	.	.	.	.	-10%
CC(C)(C)c1cc(NC(=O)Nc2ccc(-c3cn4c(n3)sc3cc(OCCN5CCOCC5)ccc34)cc2)no1	.	.	.	.	.	1%
Cc1cccc(NC(=O)c2ccc(F)c(S(=O)(=O)N3CCC4(CC3)OCCO4)c2)c1	28	-1%	.	34*	-10%	-5%
c1cncc(CNc2cccc(-c3nc4ccccc4[nH]3)c2)c1	+	1%	-6%	54*	-11%	2%
N#C/C(=C(O)\C=C\c1ccccc1)c1nc2ccccc2[nH]1	13	10%	4%	-2	0%	-2%
Cn1c(O)c(/C=N/NC(=O)c2cc3ccccc3cc2O)c2ccccc21	80*	3%	27%	21	7%	3%
COc1ccc(Cl)cc1Nc1nc(-c2cccnc2)cs1	-1	3%	6%	11	-1%	5%
Nc1ncnc2nc(Cl)[nH]c12	.	.	-9%	.	.	.
CCOc1ccc2c(c1)C(C)=CC(C)(C)N2C(=O)Nc1ccccc1	14	-31%	?	29*	0%	-6%
C=CC[C@@H]1C=C[C@@H](O/N=C2/C[C@@H](O)[C@@H](O)[C@@H]3[C@@H]4C(=O)N(CC)C(=O)[C@H]4CC[C@@H]23)[C@@H](CO)O1	.	.	0%[12.9 µM]	.	.	.
Cc1c(C(=O)NCc2ccccc2Cl)sc2ncnc(N(C)C3CCCCC3)c12	.	7%	.	.	.	-4%
Cc1ccc(CNC(=O)c2cc(=O)c3cc(C)cc(C)c3o2)cc1	.	-1%	.	.	.	2%
CCN1CCN(C(=O)C2CCN(S(=O)(=O)c3ccc(SC)cc3)CC2)CC1	-8	6%	-4%	11	1%	-4%
